The values below come from PubChem BioAssay.

Molecules are shown by their SMILES. Activity calls are given as the source filed them. Rule as the data show it: active = fold change permeability below about 0.7 or above about 1.3; inactive = in between.

The experiment is described as follows: modulators of brain endothelial barrier permeability, primary screen, cell-based, FITC-avidin fluorescence, HTS (AID 1963498). Also: test concentration not given here. As to conditions: actives lie on both sides.
As for `N[C@@H](Cn1oc(=O)[nH]c1=O)C(=O)O`, the fold change permeability is 1.1 (inactive).
As for `CCC1(C2=NCCN2)Cc2ccccc2O1` (stereo unspecified), the figure is 1 (inactive).
As for `CC(C)(C)NCC(O)c1ccccc1Cl` (stereo unspecified), the figure is 0.7 (active); as for `COc1ccc(OC)c(C(O)C(C)N)c1` (stereo unspecified), 0.8 (inactive); as for `C[N+]1(C)CCC(OC(=O)C(c2ccccc2)c2ccccc2)CC1`, 1.6 (active).
As for `CC1OC(C[N+](C)(C)C)CC1O` (stereo unspecified), the figure is 0.9 (inactive); as for `COc1cc([C@@H]2c3cc4c(cc3[C@H](O)[C@H]3COC(=O)[C@H]23)OCO4)cc(OC)c1OC`, 1.2 (inactive).
With `COc1ccc2[nH]c3c(c2c1)CCNC3`, the fold change permeability is 1 (inactive).
For the compound `CCCN(CCC)C1CCc2ccc(O)cc2C1` (stereo unspecified), the fold change permeability was 1.1 (inactive).
With `NCCc1c[nH]c2ccccc12`, the fold change permeability is 1.4 (active).
For `CC(C)[C@H]1CN[C@H](C(=O)O)[C@H]1CC(=O)O`, the fold change permeability is 1.1 (inactive).
As for `C=C(C)[C@H]1Cc2c(ccc3c2O[C@@H]2COc4cc(OC)c(OC)cc4[C@@H]2C3=O)O1`, the figure is 1.7 (active); as for `CCCN1CCC[C@@H](c2cccc(O)c2)C1`, 1 (inactive); as for `NC1CCc2cc(O)c(O)cc2C1` (stereo unspecified), 0.7 (active).
On to `CCN(CC)c1ncnc2c1ncn2[C@@H]1O[C@H](COP(=O)(O)OP(=O)(O)C(Br)(Br)P(=O)(O)O)[C@@H](O)[C@H]1O`, for which the fold change permeability was 1.1 (inactive).
The figure for `COc1ccc(C(CN(C)C)C2(O)CCCCC2)cc1` (stereo unspecified) is 1 (inactive); for `O=C(O)Cc1cnc[nH]1` it is 1 (inactive).
As for `CC(Cc1ccc(OCC(=O)O)cc1)NCC(O)c1cccc(Cl)c1` (stereo unspecified), the figure is 1 (inactive); as for `NCC1(CC(=O)O)CCCCC1`, 0.9 (inactive).
Turning to `CCCN1CCC[C@H](c2cccc(O)c2)C1`, the fold change permeability is 1 (inactive).
The figure for `CC(=O)[C@H]1CCC2C3CC[C@H]4C[C@H](O)CC[C@]4(C)C3CC[C@@]21C` (stereo partly specified) is 0.9 (inactive).
The figure for `CCCN1CCC[C@@H]2Cc3[nH]ncc3C[C@H]21` is 0.9 (inactive); for `O=C(O)c1nn(Cc2ccc(Cl)cc2Cl)c2ccccc12` it is 1.9 (active).
As for `C=C(C)[C@H]1CN[C@H](C(=O)O)[C@H]1CC(=O)O`, the figure is 1.8 (active).
As for `CCC1(c2ccc(N)cc2)CCC(=O)NC1=O` (stereo unspecified), the fold change permeability is 1 (inactive).
The figure for `NNC(N)=O` is 1 (inactive); for `NC(=O)c1cc(N2CC2)c([N+](=O)[O-])cc1[N+](=O)[O-]` it is 1 (inactive).
The figure for `CC(N)c1cccc(Cl)c1Cl` (stereo unspecified) is 1.1 (inactive).
As for `C#C[C@]1(O)CC[C@H]2[C@@H]3CCC4=Cc5nc6nc7ccccc7n6cc5C[C@]4(C)[C@H]3CC[C@@]21C`, the figure is 1.8 (active).
Regarding `C[N+]1(C)[C@@H]2CC[C@H]1CC(OC(=O)C(CO)c1ccccc1)C2` (stereo partly specified), the fold change permeability is 1 (inactive).
The figure for `CC(N)Cc1c[nH]c2ccc(OCc3cccs3)cc12` (stereo unspecified) is 1.3 (active); for `C[N+](C)(C)CC#CCN1CCCC1=O` it is 1 (inactive); for `CN1CC[C@@]2(C)c3cc(OC(=O)Nc4ccccc4)ccc3N(C)[C@@H]12` it is 1.4 (active).
Regarding `Cc1c(F)cccc1[C@H]1COC(N)=N1`, the fold change permeability was 1 (inactive).
The figure for `Fc1ccc(C(OCCN2CCN(CCCc3ccccc3)CC2)c2ccc(F)cc2)cc1` is 1.6 (active).
The figure for `CC(C(O)c1ccc(O)cc1)N1CCC(Cc2ccccc2)CC1` (stereo unspecified) is 1.3 (active).
